Measurements: PubChem BioAssay (NCATS)
Records with an inconclusive call do not appear. A call without a number means that no potency is given here. A number with no mark means an inactive call. Calls of active or inactive are those of the source. Calls follow the shape of the dose curve; as a rule, active = well fitted inhibition curve with a large enough effect; inconclusive = small, poorly fitted or top-dose-only effect; inactive = no such curve, though single readings can be large or run the other way.

Test: Primary qHTS for small molecule stabilizers of the endoplasmic reticulum resident proteome: Secreted ER Calcium Modulated Protein (SERCaMP) assay (AID 1508630)
Conditions: SH-SY5Y GLuc-SERCaMP (Gaussia luciferase released on ER calcium loss) secretion, thapsigargin, luminescence; series mostly up to 38.4 µM; activity change, negative = inhibition: at the top concentration
Excerpt: Assay Provider: Brandon K. Harvey Ph.D.
National Institute on Drug Abuse, National Institutes of Health, Baltimore, MD
Endoplasmic reticulum (ER) dysregulation is associated with human pathologies including neurodegenerative, cardiovascular, muscular, and diabetic conditions. Maintenance of ER calcium is critical for functions of the ER and its depletion can lead to loss of ER resident proteins, in a process termed exodosis. Therapeutic compounds capable of attenuating the redistribution of ER proteins under pathological conditions may slow or stop disease progression. To identify such compounds, we performed a quantitative high-throughput screen (qHTS) using the SERCaMP assay, which monitors secretion of ER resident proteins triggered by calcium depletion.
SERCaMP was initially developed as a reporter of ER calcium homeostasis using a Gaussia luciferase with a modified signal peptide and carboxy-terminus (GLuc-SERCaMP), modifications that confer secretion of the reporter in response to ER calcium depletion (Henderson et al., 2014). The assay was used to screen 9,501 compounds, including a collection of drugs approved by the FDA (US), EMA (EU), NHI (Japan), and HC (Canada) regulatory agencies (Huang et al., 2011). Since the SERCaMP reporter reflects the exodosis phenomenon (Trychta et al., 2018a), compounds identified in the screen have the potential to prevent exodosis by different mechanisms such as stabilizing ER calcium or augmenting ERS retrieval.
1. Henderson, M.J., Wires, E.S., Trychta, K.A., Richie, C.T., and Harvey, B.K. (2014). SERCaMP: a carboxy-terminal protein modification that enables monitoring of ER calcium homeostasis. Mol Biol Cell 25, 2828-2839.
2. Huang, R., Southall, N., Wang, Y., Yasgar, A., Shinn, P., Jadhav, A., Nguyen, D.T., and Austin, C.P. (2011). The NCGC pharmaceutical collection: a comprehensive resource of clinically approved drugs enabling repurposing and chemical genomics. Sci Transl Med 3, 80ps16.
3. Trychta, K.A., Back, S., Henderson, M.J., and Harvey, B.K. (2018a). KDEL Receptors Are Differentially Regulated to Maintain the ER Proteome under Calcium Deficiency. Cell Rep 25, 1829-1840 e1826.
SEQUENCE No. (1, 2, 3, etc.); […] (e.g., Cells, Incubation, Reagent, etc.); VALUE and DESCRIPTION.
1; Reagent; 5 uL; 1000 SH-SY5Y cells per wells
3; Compound; 23 nL; Control inhibitor / compound library
5; Reagent; 100 nM; Thapsigargin
7; Reagent; 1 uL; 0.5x coelenterazine
8; Detection; Luminescence; ViewLux imaging system
NOTES (numbers refer to sequence above)
1; SH-SY5Y human neuroblastoma cells stably expressing GLuc-SERCaMP (SH-SY5Y-GLuc-ASARTDL) cells were seeded in 1,536 well white tissue culture treated plates (Corning, Cat# 7464) in DMEM-high glucose-sodium pyruvate (ThermoFisher Scientific, Cat #10569) supplemented with 10% bovine growth serum (Hyclone), 10 U/ml penicillin (Gibco), 10 ug/ml streptomycin (Gibco), and 20 mM HEPES.
2; Assay plates were incubated for 5 hour at 37C in a humidified incubator containing 5% CO2.
3; qHTS libraries (23 nl, final concentrations of 1.53 uM, 7.67 uM, 38.3 uM) or controls (neutral control: DMSO, positive control: dantrolene) were added using a Kalypsis pin-tool Robotic System equipped with 1536 pinheads.
4; Cells were then incubated for 16 hours at 37C, 5% CO2.
5; Thapsigargin was added at 100 nM to deplete ER calcium stores.
6; Cells were incubated for 4 hour (37 °C, 5% CO2)
7; Gaussia luciferase in the medium was measured by adding 1 ul of 0.5x coelenterazine (final concentration 0.07x) prepared in Gaussia Luciferase Glow Assay Buffer (Pierce), without addition of the Cell Lysis Buffer Reagent.
8; Luminescence was measured using a ViewLux […] CCD imaging system (Perkin Elmer) equipped with clear filters. […] The same controls were also used for the calculation of the Z' factor, a measure of assay quality control, as previously described (Zhang et al., 1999). […]
Potency is read from the fitted curve at half-maximal effect.

Structure (SMILES)	Potency	activity change, negative = inhibition [%]
CCN1CCC[C@H]1CNC(=O)c1c(O)c(Cl)cc(Cl)c1OC	inactive	–
CNC1(C)C2CCC(C2)C1(C)C (stereo not given)	–	-30
O=c1[nH]c(=O)n([C@H]2C[C@H](O)[C@@H](CO)O2)cc1Br	–	-12.7
CCN(Cc1ccncc1)C(=O)C(CO)c1ccccc1 (stereo not given)	inactive	–
CCN(CC)CC(=O)Nc1c(C)cccc1C	inactive	–
CC(=O)OCC1=C(C(=O)O)N2C(=O)[C@@H](NC(=O)Cc3cccs3)[C@H]2SC1	–	-23
NC(=Nc1ccccc1)Nc1ccccc1	3.16 µM (active)	–
CCCOc1ccccc1-c1nc2n[nH]nc2c(=O)[nH]1	–	-26.1
C=CCc1ccccc1OCC(O)CNC(C)C (stereo not given)	inactive	–
NC(=O)c1cn(Cc2c(F)cccc2F)nn1	inactive	–
FC(F)(F)c1ccccc1-n1ccnc1	inactive	–
CCn1ccnc1CC1COc2ccccc2O1 (stereo not given)	inactive	–
O=C(O)CN(CCOCCOCCN(CC(=O)O)CC(=O)O)CC(=O)O	–	8.07
COCC(=O)O[C@]1(CCN(C)CCCc2nc3ccccc3[nH]2)CCc2cc(F)ccc2[C@@H]1C(C)C	inactive	–
C[n+]1cc2c3c(ccc2c2ccc4cc5c(cc4c21)OCO5)OCO3	inactive	–
COCCc1ccc(OCC(O)CNC(C)C)cc1 (stereo not given)	inactive	–
C[C@]12CC[C@@H]3c4ccc(O)cc4C[C@@H](CCCCCCCCCS(=O)CCCC(F)(F)C(F)(F)F)[C@H]3[C@@H]1CC[C@@H]2O (stereo not given in full)	–	-25.6
CCOC(=O)c1cnc2c(cnn2CC)c1NN=C(C)C	inactive	–
NC/C=C/C(=O)O	–	18.1
Cc1nnc(SCC2=C(C(=O)O)N3C(=O)[C@@H](NC(=O)Cn4cnnn4)[C@H]3SC2)s1	–	-9.02

Structure (SMILES)	Potency	activity change, negative = inhibition [%]
CCN(CC)CCNC(=O)c1ccc(NC(C)=O)cc1	inactive	–
COc1ccc(CN(CCN(C)C)c2ccccn2)cc1	inactive	–
COc1ccc(CCN(C)CCCC(C#N)(c2cc(OC)c(OC)c(OC)c2)C(C)C)cc1OC (stereo not given)	–	11.7
OCCN1CCN(CC/C=C2/c3ccccc3Sc3ccc(C(F)(F)F)cc32)CC1	inactive	–
C[N+](C)(C)CCCCCCCCCC[N+](C)(C)C	–	-18.7
CCOC(=O)C1=C(C)NC(C)=C(C(=O)OC)C1c1cccc([N+](=O)[O-])c1 (stereo not given)	inactive	–
CCOC(=O)C1=C(C)NC(C)=C(C(=O)OC)C1c1cccc(Cl)c1Cl (stereo not given)	inactive	–
C[C@]12CCC(=O)C=C1CC[C@@H]1[C@@H]2CC[C@@]2(C)[C@H]1CC[C@]2(O)C(=O)CO	inactive	–
Cc1ccc(=O)n(-c2ccccc2)c1	–	-18.4
Brc1c(NC2=NCCN2)ccc2nccnc12	inactive	–
Cc1nc2c([nH]1)c(=O)n(C)c(=O)n2Cc1ccco1	inactive	–
CCCCNC(=O)NS(=O)(=O)c1ccc(C)cc1	inactive	–
Nc1c2c(nc3ccccc13)CCCC2O (stereo not given)	inactive	–
NC(N)=NC(=O)Cc1c(Cl)cccc1Cl	inactive	–
CN(C)[C@@H]1C(=O)C(C(N)=O)=C(O)[C@@]2(O)C(=O)C3=C(O)c4c(O)ccc(Cl)c4[C@@H](O)[C@H]3C[C@@H]12	–	-29.1
COCCOC(=O)C1=C(C)NC(C)=C(C(=O)OC(C)C)C1c1cccc([N+](=O)[O-])c1 (stereo not given)	–	-4.35
C[C@H](CS)C(=O)N1CCC[C@H]1C(=O)O	inactive	–
CN(C)CCCN1c2ccccc2Sc2ccc(C(F)(F)F)cc21	–	-1.45
CC(=O)OC(C)C[N+](C)(C)C (stereo not given)	inactive	–
CC(=O)[C@]1(O)Cc2c(O)c3c(c(O)c2[C@@H](O[C@H]2C[C@H](N)[C@H](O)[C@H](C)O2)C1)C(=O)c1ccccc1C3=O	inactive	–
